Test results as given in PubChem BioAssay AID1159580 (chemical genetic matrix, 2015).
Where “and” joins values, the source holds several entries; their conditions need not be identical. Equal values may be shown once. Among all 5,500 compounds or so, about 2,000 (36%) were called active. Roughly 18% stayed inconclusive and do not appear here. The list shows a part of the results. A number with no mark means an inactive call. No stated cut-off is given here; in the data, active means normalized growth mostly below about 0.91 (no sharp cut-off); inconclusive means no clear call, values can overlap the other calls; inactive means mostly above about 0.92.

Assay: chemical genetic growth profiling, strain panel (AID 1159580);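 further: tested at 20 µM; growth read once vehicle control cultures reached saturation at 30 °C; 1 = growth at the plate median or of vehicle wells; lower values mean less growth of the strain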
Details: S. cerevisiae deletion strains, growth OD

## CCCC(C)C1(CC)C(=O)N=C(S)NC1=O (stereo unspecified)
Locus YAL013W, strain DEP1, active compounds read low
  normalized growth: 1.01
Locus YAL021C, strain ccr4, active compounds read low
  normalized growth: 0.993
Locus YAL026C, strain drs2, active compounds read low
  normalized growth: 0.994
Locus YAL030W, strain snc1, active compounds read low
  normalized growth: 0.983
Locus YBL061C, strain skt5, active compounds read low
  normalized growth: 1.01
Locus YBR009C, strain hhf1, active compounds read low
  normalized growth: 0.992
Locus YBR021W, strain FUR4, active compounds read low
  normalized growth: 1.01
Locus YBR023C, strain chs3, active compounds read low
  normalized growth: 0.989
Locus YBR171W, strain sec66, active compounds read low
  normalized growth: 0.993
Locus YBR229C, strain ROT2, active compounds read low
  normalized growth: 1.01
Locus YBR231C, strain swc5, active compounds read low
  normalized growth: 1.01
Locus YBR279W, strain paf1, active compounds read low
  normalized growth: 0.998
Locus YCL011C, strain gbp2, active compounds read low
  normalized growth: 1.01
Locus YCL016C, strain dcc1, active compounds read low
  normalized growth: 0.995
Locus YCL029C, strain bik1, active compounds read low
  normalized growth: 0.557 (active)
Locus YCL061C, strain MRC1, active compounds read low
  normalized growth: 1
Locus YCL069W, strain vba3, active compounds read low
  normalized growth: 1
Locus YCR088W, strain abp1, active compounds read low
  normalized growth: 0.984
Locus YDL005C, strain med2, active compounds read low
  normalized growth: 0.987
Locus YDL035C, strain GPR1, active compounds read low
  normalized growth: 1.02
Locus YDL040C, strain nat1, active compounds read low
  normalized growth: 0.993
Locus YDL074C, strain BRE1, active compounds read low
  normalized growth: 1.06
Locus YDL101C, strain DUN1, active compounds read low
  normalized growth: 1.01
Locus YDL134C, strain PPH21, active compounds read low
  normalized growth: 1
Locus YDL185W, strain tfp1, active compounds read low
  normalized growth: 1.01
Locus YDL192W, strain arf1, active compounds read low
  normalized growth: 0.0766 (active)
Locus YDR001C, strain nth1, active compounds read low
  normalized growth: 1
Locus YDR069C, strain doa4, active compounds read low
  normalized growth: 0.996
Locus YDR101C, strain arx1, active compounds read low
  normalized growth: 0.371 (active)
Locus YDR137W, strain rgp1, active compounds read low
  normalized growth: 0.908
Locus YDR150W, strain NUM1, active compounds read low
  normalized growth: 1.02
Locus YDR159W, strain sac3, active compounds read low
  normalized growth: 0.971
Locus YDR162C, strain NBP2, active compounds read low
  normalized growth: 1.02
Locus YDR195W, strain ref2
  normalized growth: 0.979
Locus YDR297W, strain sur2, active compounds read low
  normalized growth: 0.997
Locus YDR318W, strain mcm21, active compounds read low
  normalized growth: 0.0671 (active)
Locus YDR334W, strain swr1, active compounds read low
  normalized growth: 0.998
Locus YDR335W, strain msn5, active compounds read low
  normalized growth: 0.993
Locus YDR388W, active compounds read low
  normalized growth: 0.0597 (active)
Locus YDR392W, strain spt3, active compounds read low
  normalized growth: 0.977
Locus YDR502C, strain sam2, active compounds read low
  normalized growth: 0.0887 (active)
Locus YEL003W, strain gim4, active compounds read low
  normalized growth: 0.997
Locus YEL037C, strain rad23, active compounds read low
  normalized growth: 1
Locus YEL061C, strain CIN8 (second series), active compounds read low
  normalized growth: 0.997
Locus YEL061C, strain CIN8, active compounds read low
  normalized growth: 1
Locus YER015W, strain faa2, active compounds read low
  normalized growth: 0.998
Locus YER016W, strain bim1, active compounds read low
  normalized growth: 1.01
Locus YER110C, active compounds read low
  normalized growth: 0.157 (active)
Locus YER111C, strain swi4, active compounds read low
  normalized growth: 1.01
Locus YER155C, strain BEM2 (second series), active compounds read low
  normalized growth: 0.986
Locus YER155C, strain BEM2, active compounds read low
  normalized growth: 1.01
Locus YER167W, strain BCK2, active compounds read low
  normalized growth: 1.02
Locus YFR010W, strain ubp6, active compounds read low
  normalized growth: 1.01
Locus YGL078C, strain dbp3, active compounds read low
  normalized growth: 0.095 (active)
Locus YGL086W, strain mad1, active compounds read low
  normalized growth: 0.0546 (active)
Locus YGL167C, strain pmr1, active compounds read low
  normalized growth: 0.991
Locus YGL173C, strain kem1, active compounds read low
  normalized growth: 0.99
Locus YGL227W, strain vid30, active compounds read low
  normalized growth: 0.981
Locus YGL240W, strain doc1, active compounds read low
  normalized growth: 0.982
Locus YGL248W, strain PDE1, active compounds read low
  normalized growth: 1.01
Locus YGL253W, strain hxk2, active compounds read low
  normalized growth: 1.01
Locus YGR078C, strain PAC10, active compounds read low
  normalized growth: 1.03
Locus YGR135W, strain pre9, active compounds read low
  normalized growth: 0.0693 (active)
Locus YGR229C, strain SMI1, active compounds read low
  normalized growth: 1.01
Locus YGR252W, strain gcn5, active compounds read low
  normalized growth: 0.187 (active)
Locus YHR013C, strain ard1, active compounds read low
  normalized growth: 0.997
Locus YHR027C, strain rpn1, active compounds read low
  normalized growth: 0.996
Locus YHR030C, strain SLT2, active compounds read low
  normalized growth: 1.01 and 0.984
Locus YHR079C, strain IRE1 (second series), active compounds read low
  normalized growth: 0.407 (active)
Locus YHR079C, strain IRE1, active compounds read low
  normalized growth: 0.979
Locus YHR094C, strain hxt1, active compounds read low
  normalized growth: 0.0939 (active)
Locus YHR129C, strain ARP1, active compounds read low
  normalized growth: 1.01
Locus YHR142W, strain chs7, active compounds read low
  normalized growth: 0.986
Locus YHR200W, strain rpn10, active compounds read low
  normalized growth: 0.0912 (active)
Locus YIL066C, strain RNR3, active compounds read low
  normalized growth: 1.03
Locus YIL073C, strain SPO22, active compounds read low
  normalized growth: 1.11
Locus YIL125W, strain kgd1, active compounds read low
  normalized growth: 0.141 (active)
Locus YIR030C, strain dcg1, active compounds read low
  normalized growth: 0.185 (active)
Locus YJL092W, strain hpr5, active compounds read low
  normalized growth: 0.991
Locus YJL095W, strain BCK1 (second series), active compounds read low
  normalized growth: 0.995
Locus YJL095W, strain BCK1, active compounds read low
  normalized growth: 1 and 0.991
Locus YJL115W, strain asf1, active compounds read low
  normalized growth: 0.988
Locus YJL129C, strain trk1, active compounds read low
  normalized growth: 0.962
Locus YJL134W, strain LCB3, active compounds read low
  normalized growth: 1.01
Locus YJL154C, strain vps35, active compounds read low
  normalized growth: 0.987
Locus YJL164C, strain tpk1, active compounds read low
  normalized growth: 0.995
Locus YJL166W, strain qcr8, active compounds read low
  normalized growth: 0.975
Locus YJL168C, strain set2, active compounds read low
  normalized growth: 0.123 (active)
Locus YJL187C, strain SWE1 (second series), active compounds read low
  normalized growth: 1
Locus YJR043C, strain POL32, active compounds read low
  normalized growth: 1.02
Locus YJR066W, strain TOR1, active compounds read low
  normalized growth: 0.945
